# In PubChem BioAssay (NCATS):
# Records with an inconclusive call do not appear. Where a call stands in place of a potency, no number is given. The source made the active and inactive calls. Unless noted, the call rests on the fitted dose curve; in most records, active means well fitted curve in the direction sought with a large enough effect; inconclusive means small, poorly fitted or top-dose-only effect, or another doubt; inactive means no such curve, though single readings can be large; an effect the other way counts as inactive or inconclusive.
# Experiments:
# [1] = qHTS to identify inhibitors of the type 1 interferon - major histocompatibility complex class I in skeletal muscle: primary screen against the NCATS Mechanism Interrogation Plate v5.0 (MIPE) Libary (AID 1347411); further: nearly all actives have a fitted effect of over 65% in size
# Outline: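 Cells were genome-edited human myoblasts carrying a HiBit tag on endogenous HLA-B. They were treated with IFN-beta (4.0 ng/ml) and titrated compounds (top 46 uM) for 24 hrs before lytic HiBiT detection.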
# [2] = Primary qHTS for inhibitors of nuclear receptor binding SET domain protein 2 (NSD2) in an isogenic RCH-ACV NSD2 p.E1099K mutant (9B) (AID 1645876); further: nearly all actives have a fitted effect of over 70% in size
# [3] = Primary qHTS for inhibitors of nuclear receptor binding SET domain protein 2 (NSD2) in an RCH-ACV wild type WT cells (2C) (AID 1645877); further: nearly all actives have a fitted effect of over 70% in size
# [4] = target: Glutathione peroxidase 1 (Homo sapiens) (UniProt P07203); assay: Primary qHTS Assay for Inhibitors of Recombinant Selenoprotein Glutathione Peroxidase 1 (GPX1) (AID 1845191); further: nearly all actives have a fitted effect of over 65% in size
# Outline: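 Recombinant GPX1 (10 nM final) was preincubated with compound for 30 min at room temperature, then reacted with 1 mM GSH, 0.5 mM CHP, 0.5 mM NADPH and 100 nM glutathione reductase; NADPH fluorescence (340/450 nm) was read at 0 and 15 min.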
# [5] = target: Phospholipid hydroperoxide glutathione peroxidase GPX4 (Homo sapiens) (UniProt P36969); assay: Primary qHTS Assay for Inhibitors of Recombinant Selenoprotein Glutathione Peroxidase 4 (GPX4) (AID 1845192); conditions: outcome: dose series up to 50 µM unless noted; further: nearly all actives have a fitted effect of over 65% in size
# Outline: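 GR-coupled readout: 100 nM GR, 1 mM GSH, 0.5 mM NADPH; NADPH fluorescence (ex 340/em 450 nm) read at t=0 and after 15 min RT. GPX4 200 nM, preincubated 30 min with compound; substrate 0.5 mM CHP.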
# [6] = qHTS drug screen for cell cycle checkpoint inhibitors in PARPi-resistant BRCA-mutant ovarian cancer cell lines. (AID 1963452; calls by dose curve); conditions: PEO1/OlaR viability, CellTiter-Glo luminescence, 96 h; for Z-AUC: stronger effect = lower value
# Outline: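 PEO1, PEO4 and PEO1/OlaR ovarian cancer cells, 600 per well, exposed 96 h at 37C to a dilution series. Viability read by CellTiter-Glo luminescence, normalized to DMSO and empty wells; activity summarized as Z-AUC.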
# [7] = measured here: PEO1 parental Z-AUC
# Potency means the concentration at half of the fitted maximal effect.
# Phospholipid hydroperoxide glutathione peroxidase GPX4 (Homo sapiens), sequence (P36969 whole entry, looked up): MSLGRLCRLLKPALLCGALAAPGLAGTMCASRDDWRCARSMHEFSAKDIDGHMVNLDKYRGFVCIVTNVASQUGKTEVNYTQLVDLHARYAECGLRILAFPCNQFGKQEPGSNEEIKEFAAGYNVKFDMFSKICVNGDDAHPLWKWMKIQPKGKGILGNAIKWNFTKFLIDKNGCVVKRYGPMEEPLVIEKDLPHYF
# Glutathione peroxidase 1 (Homo sapiens), sequence (P07203 whole entry, looked up): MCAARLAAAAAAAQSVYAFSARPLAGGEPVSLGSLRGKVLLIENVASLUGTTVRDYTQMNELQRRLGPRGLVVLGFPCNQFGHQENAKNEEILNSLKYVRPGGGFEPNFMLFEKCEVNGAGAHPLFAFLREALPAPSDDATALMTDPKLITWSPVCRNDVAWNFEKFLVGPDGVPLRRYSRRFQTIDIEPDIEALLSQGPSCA
SMILES,Potency [1],Potency [2],Potency [3],Potency [4],Potency [5],Z-AUC [6],"Z-AUC [6, 7]",Z-AUC ([6]; measured here: PEO4 Z-AUC),Potency [6]
O=C(/C=C/N1C[C@H]2C[C@@H]1CN2c1ccccn1)c1ccccc1O,inactive,inactive,inactive,inactive,inactive,1.02 (inactive),0.925,0.836,–
O=C(CCNC(=O)c1ccc(OC(F)(F)F)cc1)N[C@@H]1CCCc2ccccc21,inactive,inactive,inactive,inactive,inactive,1.15 (inactive),0.0965,0.626,–
O=C([O-])C[O-].[Pt+2],inactive,inactive,inactive,inactive,inactive,1.62 (inactive),1.67,1.5,–
C=CC(=O)Nc1cccc(Oc2nc(Nc3ccc(N4CCN(C)CC4)c(F)c3)nc3[nH]ccc23)c1,20800 nM (active),1480 nM (active),1320 nM (active),inactive,inactive,-1.38 (inactive),-0.613,-0.658,–
COc1cc(C)[nH]c(=O)c1CN1CCc2c(Cl)cc([C@H](OC)C3COC3)c(Cl)c2C1=O,inactive,inactive,inactive,inactive,inactive,1.05 (inactive),0.817,0.549,–
O=C(NCc1ccccc1)[C@H](Cc1ccccc1)NC(=O)[C@H]1O[C@@H]1C(=O)NCCc1ccc(O)cc1,inactive,23500 nM (active),18600 nM (active),inactive,inactive,1.49 (inactive),0.636,0.423,–
Cc1nnn(C)c1-c1cnc2c3ccc(C(C)(C)O)cc3n([C@H](c3ccccc3)C3CCOCC3)c2c1,inactive,7.4 nM (active),9.3 nM (active),18300 nM (active),16100 nM (active),–,-1.84,-2.14,549 nM (active)
O=C(NO)c1ccc(C2=Nc3ccccc3Oc3ccccc32)cc1,18600 nM (active),2950 nM (active),2630 nM (active),inactive,inactive,-0.476 (inactive),-1.06,-1.1,–
COc1ccc(Cl)cc1-c1cc(=O)[nH]c(=S)n1CC(N)=O,inactive,inactive,inactive,inactive,inactive,0.0644 (inactive),0.00773,0.346,–
[2H]c1nc(C)nc([2H])c1-c1cc(NC[C@@H](C)c2cccc3c(C(=O)NC)ccnc23)ncn1,inactive,inactive,inactive,inactive,inactive,1.38 (inactive),1.26,1.18,–
NC(CC1c2ccccc2Oc2ccccc21)(C(=O)O)C1CC1C(=O)O (configuration not stated),inactive,inactive,inactive,inactive,inactive,-0.154 (inactive),0.493,0.591,–
COc1cc2nccc(Oc3ccc(NC(=O)c4cn(C(C)C)c(=O)n(-c5ccc(F)cc5)c4=O)cc3F)c2cc1OC,inactive,inactive,inactive,inactive,inactive,-0.766 (inactive),-0.766,-0.777,–
C[C@H]1CNCCCN1S(=O)(=O)c1cccc2cncc(F)c12,inactive,inactive,inactive,inactive,inactive,-0.978 (inactive),-0.15,0.771,–
CCS(=O)(=O)c1ccc2oc(-c3ccc4ccccc4c3)nc2c1,inactive,inactive,inactive,inactive,inactive,-0.19 (inactive),-0.286,0.217,–
O=C1CC(c2c[nH]c3ccc(F)cc23)C(=O)N1 (configuration not stated),inactive,inactive,inactive,inactive,inactive,0.488 (inactive),0.554,0.655,–
N#Cc1ccc(N(Cc2ccc(Br)cc2)n2cnnc2)cc1,inactive,inactive,inactive,inactive,inactive,-0.397 (inactive),-0.74,-0.908,–
Cc1cc(C)c(S(=O)(=O)N(CCc2cccc(Br)c2)Cc2ccc(-c3cccc(S(C)(=O)=O)c3)cc2)c(C)c1,inactive,inactive,inactive,inactive,inactive,0.662 (inactive),0.747,0.467,–
CCOc1cc(/C=C2/C(=O)N(c3ccccc3)N=C2C)cc(Cl)c1OCC(=O)OC,inactive,inactive,inactive,inactive,inactive,1.36 (inactive),1.44,0.891,–
Cc1[nH]cnc1CN1CCN(C(=O)N[C@@H](CC(C)C)C(=O)O)[C@@H](Cc2ccccc2)C1=O,inactive,inactive,inactive,inactive,inactive,-0.059 (inactive),0.199,0.0254,–
